Compound activity deposited in PubChem BioAssay by several laboratories.
CF NFkB block: blocks PAF-induced NF-kB reporter in cystic fibrosis cells | 0.86% of 360,000 active | inhibition, % at 5 µM | KKLEB NF-kB-GFP reporter, GFP fluorescence overnight;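 active = at least 50% inhibition at 5 µM, scaled per plate between neutral and stimulator controls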;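 note: PAF is a Pseudomonas aeruginosa culture filtrate used as stimulus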
Peg3 prom inh: Peg3 promoter activity inhibition | 1.7% of 360,000 active | HeLa PEG-Prom luciferase reporter, luminescence, overnight | AID 588405 | inhibition, % at 20 µM;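 active = inhibition of at least 50% at 20 µM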
HIF-2a inh: inhibitors of HIF-2a; 0.72% of 360,000 active; 786-0 RCC cells HIF-2a reporter, luciferase luminescence, overnight; inhibition, % at 18.8 µM;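 active = inhibition of the luminescence signal of 40% or more relative to plate controls, in a single-dose primary screen at 18.75 µM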
KKLEB tox: counter-screen for CF NF-kB inhibitors: cytotoxicity. KKLEB CF airway cells viability, ATPlite luminescence, overnight; stronger effect = lower value; cells stimulated with P. aeruginosa culture filtrate. activity change (cytotoxicity), % at 5 µM. 0.36% of 360,000 active. AID 602141;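 active = corrected activity change at or below -50% at 5 µM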
TRPM1 prom inh: inhibitors of MITF-driven TRPM1 promoter in melanoma cells. SK-MEL-5 TRPM1 promoter luciferase, 24 h. inhibition, % at 12.5 µM. 0.83% of 330,000 active;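 active = mean inhibition across replicates of 60% or more, whatever share of single replicates reaches that level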
CHOP inh: blocks CHOP induction under ER stress | 3.8% of 220,000 active | inhibition, % at 10 µM | CHO-K1 CHOP-promoter luciferase, tunicamycin-induced, 15-18 h | AID 2732;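 active = compounds that reduced the stress-induced luciferase reporter signal by more than about 70% of percent inhibition, limit read from the data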
Large screens that a line does not name were inactive. Compounds with a hit are over-represented: about 4.3% of the library has one in this group of screens.

COCCN1C[C@@H](CO)O[C@@H](n2cnc3c(NCc4ccncc4)ncnc32)C1	none (no result: TRPM1 prom inh, CHOP inh)
Cc1ccc(NC(=O)Nc2cc(C(F)(F)F)c[nH]c2=O)cc1	none (no result: CHOP inh)
CCOC(=O)C1=C(c2ccccc2)NC(SCC(=O)Nc2ccccc2C)=C(C#N)C1c1ccco1 (stereo unspecified)	none
O=C1C=CC(=O)N1Cc1ccccc1	CF NFkB block 76, Peg3 prom inh 104 (no result: CHOP inh)
CC(C)c1nnc(NC(=O)CCS(=O)(=O)Cc2ccccc2)s1	none (no result: CHOP inh)
CCCNC(=O)[C@@H]1CCCN1C(=O)[C@@H]1Cc2ccccc2CN1	none (no result: CHOP inh)
NC(=O)c1ccccc1N/C=C/C(=O)c1ccc(Cl)cc1	none
COc1ccc([C@@]2(C(C)C)ON(c3ccccc3C(F)(F)F)C2=O)cc1	CF NFkB block 53, Peg3 prom inh 62 (no result: CHOP inh)
CC(C)NC(=S)N/N=C/C1=CCC2CC1C2(C)C (stereo unspecified)	CHOP inh 72
Cc1ccc(NC(=O)CSc2nnc(-c3ccccc3C)o2)cc1C	CHOP inh 70
Cc1ncc(CO)c(/C=N/NC(=O)c2cc3c(s2)CCCC3)c1O	none
COc1ccc(OC)c2c1C(=O)C(Cl)=C(Cl)C2=O	CF NFkB block 90, Peg3 prom inh 107, HIF-2a inh 94, KKLEB tox -54, TRPM1 prom inh 88, CHOP inh 106
CCOc1ccccc1NC(=O)CC1Nc2cc(C)c(C)cc2NC1=O (stereo unspecified)	none
CC(C)c1ccc(CC(=O)N2CCC2(C)C(=O)NCCC#N)cc1 (stereo unspecified)	none (no result: TRPM1 prom inh, CHOP inh)
CCOC(=O)c1ccccc1NC(=O)c1ccc(F)cc1	none
CCN=C1SC(C(=O)Nc2cc(Cl)cc(Cl)c2)CC(=O)N1CC (stereo unspecified)	CHOP inh 74.6
C=CCNC(=S)NNc1nc2c(c(=O)[nH]1)C1(CCCCC1)Cc1ccccc1-2	CHOP inh 93
Cc1ccc(-c2ccc(S(=O)(=O)NCc3ccco3)cc2)cc1	CHOP inh 75
O=C(c1ccco1)N1CCN(c2ncnc3scc(-c4cccs4)c23)CC1	Peg3 prom inh 53.4
O=C(NCc1cccs1)C1C(=O)Nc2ccccc2C(=O)N1Cc1ccccc1 (stereo unspecified)	none (no result: CF NFkB block, Peg3 prom inh, KKLEB tox, TRPM1 prom inh, CHOP inh)
CCCCOP(=O)(OCCCC)C(Nc1ccccc1)c1ccc2c(c1)OCO2 (stereo unspecified)	CHOP inh 91
CCC(=O)NC(c1cccs1)c1ccc2cccnc2c1O (stereo unspecified)	TRPM1 prom inh 76, CHOP inh 86
COc1ccc(/C=N/NC(=O)c2ccc3ccccc3c2)cc1OS(=O)(=O)c1ccc(NC(C)=O)cc1	CF NFkB block 61.1, Peg3 prom inh 61.5
C[C@H]1CN([C@@H](C)CO)C(=O)CCCn2nncc2CO[C@H]1CN(C)S(=O)(=O)c1ccc(Oc2ccccc2)nc1	none (no result: TRPM1 prom inh, CHOP inh)
CCCOc1ccc(NC(=O)CC2C(=O)N(CC)C(=S)N2Cc2cccs2)cc1 (stereo unspecified)	CHOP inh 93
CC(C)n1cc(CN2CCCC(C(=O)Nc3cccc(-c4cc5ccccc5[nH]4)c3)C2)cn1 (stereo unspecified)	Peg3 prom inh 97 (no result: CHOP inh)
COC(=O)C1=COC(OC2OC(CO)C(O)C(O)C2O)C2C(C)CC(=O)C12 (stereo unspecified)	none (no result: TRPM1 prom inh, CHOP inh)
COc1ccc(-c2csc3nc(C(C)C)oc(=O)c23)cc1OC	none
COc1ncccc1-c1ccc2nncn2c1	none (no result: TRPM1 prom inh, CHOP inh)
Cc1cc(C)c(S(=O)(=O)/N=C2/C=C(Sc3ncn[nH]3)C(=O)c3ccccc32)cc1C	CF NFkB block 77, Peg3 prom inh 106, HIF-2a inh 68, KKLEB tox -59, TRPM1 prom inh 89, CHOP inh 109
COc1ccc2cc(C(N)=O)/c(=N\NC(=O)c3ccccc3)oc2c1	none (no result: CHOP inh)
O=C(CSc1ccc(Cl)cc1)Nc1cccc(-c2nnc(-c3ccco3)o2)c1	none
COc1ccc(CCNC(=O)C2CC(c3cc(C(F)(F)F)cc(C(F)(F)F)c3)=NO2)cc1 (stereo unspecified)	none
COc1ccc(-c2cc(C(=O)N3CCCc4ccccc43)no2)cc1	none
N#C/C(C(=O)N1CCCCC1)=C1\Nc2ccccc2S1	none
O=C(Nc1nc2ccc(Cl)cc2s1)c1ccc(Br)o1	CHOP inh 74
COc1cccc(-c2sc3ccc(OC)cc3c2-c2cnc(N3CCOCC3)nc2)c1	none (no result: CF NFkB block, Peg3 prom inh, KKLEB tox, TRPM1 prom inh, CHOP inh)
Cc1ccc2c(c1)N(C(=O)CCC(=O)N1CCC(C(N)=O)CC1)CC(C)O2 (stereo unspecified)	none (no result: CHOP inh)
Cc1noc(C)c1CSCC(=O)OCC(=O)Nc1sccc1C#N	none
O=C(/C=C/c1ccc([N+](=O)[O-])s1)N1CCCC1	TRPM1 prom inh 85
COc1ccc(OC)c(N/C(C)=C/C(=O)c2ccccc2)c1	none
Cc1ccc(NC(=O)c2cnccn2)c(Br)c1	none (no result: CHOP inh)
Cc1cc(C)n2nc(SCC(=O)N3CCCC(C)C3)nc2n1 (stereo unspecified)	none (no result: CHOP inh)
c1ccc(-c2nc(NCc3ccco3)c3oc4ccccc4c3n2)cc1	CHOP inh 92
Cc1ccc(OCCC(=O)OCC(=O)Nc2ccc(Cl)cn2)cc1	CHOP inh 74
FC(F)(F)c1nc(Oc2ccccc2)c2ccccc2n1	CHOP inh 83
Cc1cccc(N2CCN(C(=O)Cn3cccc3C(=O)c3ccccc3)CC2)c1C	CHOP inh 71.0
CC(/C=N/NC(=O)c1cc(-c2ccc(C)o2)[nH]n1)=C\c1ccccc1	CHOP inh 94
Cc1c2cnn(CC(=O)NCCCN3CC(C)CC(C)C3)c(=O)c2c(C)n1Cc1ccccc1Cl (stereo unspecified)	none (no result: CHOP inh)
C[C@H]1O[C@@H](O[C@H]2CC[C@@]3(C)C(CC[C@]4(C)C3C=C[C@]35OC[C@@]6(CCC(C)(C)C[C@H]63)[C@@H](O)C[C@]54C)[C@]2(C)CO)[C@H](O)[C@@H](O[C@@H]2O[C@H](CO)[C@@H](O)[C@H](O)[C@H]2O)[C@H]1O (stereo partly specified)	none (no result: CHOP inh)
CC(C)(C)c1ccc(NC(=O)COC(=O)C2(C)CC2(Cl)Cl)cc1 (stereo unspecified)	CHOP inh 70.2
Cc1nn(-c2ccccc2)c2sc(C(=O)NC3CCCCC3)cc12	none
CCOc1ccc(NC(=O)CSc2nnc(COc3c(C)cccc3C)o2)cc1	CHOP inh 87
CCOC(=O)c1c(NC(=O)c2nn(CC)cc2Br)sc2c1CCCCC2	none
CN(C)C(=O)CSc1ncnc2scc(-c3ccccc3)c12	none
CCCCCCCCC(c1nc2ccccc2[nH]1)N1CCN=C1c1cc2ccccc2[nH]1 (stereo unspecified)	Peg3 prom inh 100 (no result: TRPM1 prom inh, CHOP inh)
CCc1nnc(NC(=O)c2ccc(S(=O)(=O)N3CCc4ccccc4C3)cc2)s1	CHOP inh 82
COc1ccc(C2c3c(ncn(CCN4CCOCC4)c3=N)Oc3ccc4ccccc4c32)cc1 (stereo unspecified)	Peg3 prom inh 60.3
CCN(CC)S(=O)(=O)c1ccc(NC(=O)CSc2nnc(-c3ccc(F)cc3)o2)cc1	CHOP inh 94
CCOC(=O)c1nnn(-c2nonc2N)c1C	none
COc1ccc(Nc2nc(NC(C)(C)C)nc(N3CCCC3)n2)c(OC)c1	CHOP inh 84
COc1ccccc1NC(=O)CN1CCC(n2nnc3cc(F)ccc32)CC1	none
CC(NC(=O)C(=O)NCCN1CCN(C(=O)c2ccc([N+](=O)[O-])cc2)CC1)c1ccccc1 (stereo unspecified)	none (no result: CHOP inh)
